This is an account of results in PubChem BioAssay (Tox21).

Inconclusive results are not listed. A call without a number means that no potency is given here. Activity calls are given as the source filed them. Calls come from the whole dose curve; as a rule, active = well fitted curve in the direction sought with a large enough effect in the repeat runs; inconclusive = weak or mixed curves; inactive = no such curve, though single readings can be large; an effect the other way counts as inactive or inconclusive.

One experiment is described as follows: Human pregnane X receptor (PXR) small molecule agonists, qHTS cell viability counter screen (AID 1346977). Note: nearly all actives have a fitted effect of over 50% in size. The following applies: PXR-Luc HepG2 viability, CellTiter-Fluor, 24 h; series mostly up to 92.4 µM. The procedure, abridged: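 HepG2 cells stably carrying the PXR-Luc reporter are cultured with 5% charcoal-stripped FBS and treated with compounds for 24hr. CellTiter-Fluor is added at 23hr and fluorescence is read after 1hr.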
For the compound `OC[C@]1(O)OC[C@@H](O)[C@H](O)[C@@H]1O`, the Potency result was “inactive”.

In the case of `CCCCC/C=C\CCC=O`, the Potency result is “inactive”.

As for `CCCC(=O)O[C@]1(C(=O)CO)CC[C@H]2[C@@H]3CCC4=CC(=O)CC[C@]4(C)[C@H]3[C@@H](O)C[C@@]21C`, the Potency result was “inactive”.

`COC(=O)CCSCCC(=O)OC`: the Potency entry was “inactive”.

Turning to `CC(=O)c1ccccc1O`, the Potency entry is “inactive”.

On to `CC(NC(CCc1ccccc1)C(=O)O)C(=O)N1C(=O)N(C)CC1C(=O)O` (configuration not stated), for which the Potency result was “inactive”.

Turning to `CC(C)OC(=O)c1ccccc1`, the Potency result is “inactive”.

Consider `CCCCCCCCCCCCCCCCC`, for which the Potency entry is “inactive”.

On to `COC(=O)CC(C)=O`, for which the Potency result was “inactive”.

For the compound `COc1ccc2c(c1)c(CC(=O)OCC(=O)O)c(C)n2C(=O)c1ccc(Cl)cc1`, the Potency result was “inactive”.

In the case of `CCN1CCC[C@H]1CNC(=O)c1c(O)c(Cl)cc(Cl)c1OC`, the Potency entry was “inactive”.

On to `O=C(O)c1ccccc1OP(=O)(O)O`, for which the Potency entry was “inactive”.

With `CCOC(C)(C)C`, the Potency entry is “inactive”.

On to `Nc1nc2c(ncn2COC(CO)CO)c(=O)[nH]1`, for which the Potency result was “inactive”.

Take `CCCCCCCCCCCCCC=O`: the activity change, negative = cytotoxicity is -1.66% [at 8.39 µM] (inactive).

In the case of `c1cnc(N2CCN(Cc3ccc4c(c3)OCO4)CC2)nc1`, the Potency result was “inactive”.

For the compound `NCCc1cnc[nH]1`, the Potency result was “inactive”.

`COc1c(N2C[C@@H]3CCCN[C@@H]3C2)c(F)cc2c(=O)c(C(=O)O)cn(C3CC3)c12`: the Potency entry is “inactive”.

`O=S(O)CO`: the Potency entry was “inactive”.

Take `O=c1n(CCO)c(=O)n(CCO)c(=O)n1CCO`: the Potency result is “inactive”.

Consider `CCCCOCCOCCOCCCC`, for which the Potency entry is “inactive”.

As to `CCc1ccc(O)c(OC)c1`, the Potency entry was “inactive”.

Take `CCCCCCCCS(=O)(=O)Cl`: the Potency entry is “inactive”.

Consider `CCO[Si](CCC1CCC2OC2C1)(OCC)OCC` (configuration not stated), for which the Potency entry was “inactive”.

Consider `NC(=O)c1ccc([N+](=O)[O-])cc1`, for which the Potency result was “inactive”.

For `O=Cc1cccc([N+](=O)[O-])c1`, the Potency result was “inactive”.

Another experiment is described as follows: Caspase-3/7 induction in HepG2 cells by small molecules, qHTS assay (AID 1346978). Note: nearly all actives have a fitted effect of over 15% in size. The following applies: HepG2 caspase-3/7 activation, Caspase-Glo luminescence, 17 h; series mostly up to 92.4 µM. An outline of the steps:
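Wild-type HepG2 cells (2,000/well) were settled 5 h at 37 C, 5% CO2, then exposed to compounds in DMSO for 17 h. Caspase-3/7 activity was read by luminescence 30 min after adding Caspase-Glo 3/7 reagent at room temperature.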
With `CCCC(=O)O[C@]1(C(=O)CO)CC[C@H]2[C@@H]3CCC4=CC(=O)CC[C@]4(C)[C@H]3[C@@H](O)C[C@@]21C`, the Potency entry was “inactive”.

Consider `COC(=O)CCSCCC(=O)OC`, for which the Potency entry is “inactive”.

For the compound `CC(=O)c1ccccc1O`, the Potency entry was “inactive”.

For the compound `CC(C)OC(=O)c1ccccc1`, the Potency result is “inactive”.

On to `Nc1c2c(nc3ccccc13)CCCC2O` (configuration not stated), for which the Potency entry was “inactive”.

As to `CCCCCCCCCCCCCCCCC`, the Potency entry was “inactive”.

For the compound `COC(=O)CC(C)=O`, the Potency result was “inactive”.

As to `COc1ccc2c(c1)c(CC(=O)OCC(=O)O)c(C)n2C(=O)c1ccc(Cl)cc1`, the Potency entry was “inactive”.

For `CCN1CCC[C@H]1CNC(=O)c1c(O)c(Cl)cc(Cl)c1OC`, the Potency result was “inactive”.

On to `O=C(O)c1ccccc1OP(=O)(O)O`, for which the Potency entry is “inactive”.

For `Nc1nc2c(ncn2COC(CO)CO)c(=O)[nH]1`, the Potency result was “inactive”.

Turning to `c1cnc(N2CCN(Cc3ccc4c(c3)OCO4)CC2)nc1`, the Potency entry was “inactive”.

On to `CC/C=C\CC/C=C/C(OCC)OCC`, for which the Potency entry is “inactive”.

For `CCC(=O)OC(C)c1ccccc1` (configuration not stated), the Potency result was “inactive”.

Regarding `O=S(O)CO`, the Potency entry was “inactive”.

With `O=c1n(CCO)c(=O)n(CCO)c(=O)n1CCO`, the Potency entry was “inactive”.

On to `CCCCOCCOCCOCCCC`, for which the Potency result is “inactive”.

On to `CCc1ccc(O)c(OC)c1`, for which the Potency entry was “inactive”.

Turning to `CCCCCCCCS(=O)(=O)Cl`, the Potency result was “inactive”.

As to `CS(=O)(=O)O`, the Potency entry was “inactive”.

For the compound `O=C(O)CCCc1ccccc1`, the Potency entry is “inactive”.
